Common to all, as to experiment: NCI-60 one-dose screen, 48 h (100 = growth as untreated, 0 = no growth, -100 = all killed)
What all share (conditions): 10 µM

In experiment [1] the test system is T-47D breast.
Experiment [2] deals with BT-549 breast.
The subject of experiment [3] is MDA-MB-435 melanoma.
Experiment [4] concerns SW-620 colon.
The test system of experiment [5] is MCF7 breast.
The test system of experiment [6] is HCT-116 colon.
The subject of experiment [7] is HCC-2998 colon.
The subject of experiment [8] is KM12 colon.
The subject of experiment [9] is MDA-MB-468 breast.

Compounds without any hit were thinned out: in the full panel of roughly 83,000, 20% have a hit.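 Compound tested at a single concentration for 48 hours in 96-well plates; a percent growth value below 10 was scored as active.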 Values without a mark were called inactive. Active and inactive are the calls of the source.

Regarding `Cc1noc2c(Cc3ccccc3)nn(CC(=O)N/N=C/c3ccc(F)cc3)c(=O)c12`, the growth is 12.6% in experiment [1]; 64.1% in [2]; 71.1% in [3]; 79.9% in experiment [4]; 61.7% in experiment [5]; 35% in [6]. Moreover, the growth in [7] is 67.1%; in experiment [8], 86.2%; in experiment [9] it was 85.4%.

As to `CNCc1cccc2c1OCCCCCC[C@@](C)(O)CC1(CC1)S(=O)(=O)c1ccc(cc1)-c1cnc(N)c(n1)C(=O)N2`, the growth in experiment [1] was 33.7%; in experiment [2], -75.2% (active); in experiment [3], -95.2% (active); in experiment [4] it was -84.6% (active); in experiment [5], -90% (active); in experiment [6], 0.182% (active). Also, the growth in [7] was -100% (active); in [8] it was -68.7% (active); in experiment [9] it was -98% (active).

Take `O=C(Nc1ccc(OCc2ccccc2)cc1)Nc1ccc(Cl)c(C(F)(F)F)c1`: the growth in experiment [1] is -2.54% (active); in experiment [2] it was -15.9% (active); in [3], -1.55% (active); in experiment [4] it was 13%; in experiment [5] it was 2.34% (active); in experiment [6], 2.43% (active). The figures for the growth in experiment [7], in experiment [8] and in [9] were 21.4%, 1.83% (active) and -36% (active), respectively.

As for `O=C(CNc1nc(-c2ccccc2)cs1)Nc1ccccc1`, the growth was -15.3% (active) in experiment [1]; -57.7% (active) in experiment [2]; -3.84% (active) in [3]; -38.6% (active) in experiment [4]; -59.7% (active) in experiment [5]; 3.71% (active) in experiment [6]. Besides, the growth in experiment [7] was -94.9% (active); in [8] it was 2.41% (active); in [9], -78% (active).

As for `Cc1cccc(-c2nc(Nc3ccccc3C(=O)O)c3ccccc3n2)c1`, the growth is 26.8% in experiment [1]; -0.675% (active) in experiment [2]; 44.6% in [3]; 35.5% in experiment [4]; 24% in experiment [5]; 22.7% in experiment [6]. Moreover, the values for the growth in experiment [7], in experiment [8] and in experiment [9] were 27.1%, 30% and -15.1% (active), respectively.

Turning to `COc1ccc(CCN2C(=O)/C(=C/c3csc(C#N)n3)SC2=S)cc1`, the growth is -5.27% (active) in experiment [1]; -44.6% (active) in [2]; -23.6% (active) in [3]; -14.6% (active) in experiment [4]; -0.841% (active) in experiment [5]; -63.2% (active) in experiment [6]. Further, the growth in [7] was -32.8% (active); in experiment [8] it was -61.4% (active); in [9] it was -67.2% (active).

As for `O=C(CSc1nnc(-c2c[nH]c3ccccc23)n1-c1ccccc1)Nc1ccc(C(=O)/C=C/c2ccc(Br)cc2)cc1`, the growth in experiment [1] was 57.9%; in experiment [2], 87.4%; in experiment [3] it was 85.8%; in experiment [4] it was 97.6%; in experiment [5] it was 25.3%; in experiment [6], -32.4% (active). For the same compound, the growth is 94.4% in experiment [7], 72% in [8] and 71.1% in experiment [9].

For the compound `CC[C@]12C=CCN3CC[C@@]4(c5cc(C#CCNc6ccc(C)c(Nc7nccc(-c8cccnc8)n7)c6)c(OC)cc5N(C)[C@H]4[C@@](O)(C(=O)OC)[C@@H]1OC(C)=O)C32` (some centres not stated), the growth is 45.5% in experiment [1]; -3.24% (active) in [2]; 34% in experiment [3]; 50% in [4]; 21.7% in experiment [5]; 27.2% in experiment [6]. For the same compound, the figures for the growth in experiment [7], in experiment [8] and in experiment [9] were 41.2%, 44.9% and 1.75% (active), respectively.

For the compound `COc1ccc(-c2nc(Nc3ccccc3S(N)(=O)=O)c3ccccc3n2)cc1`, the growth in experiment [1] was 35.7%; in [2], 85.8%; in experiment [3] it was 34.1%; in experiment [4] it was 8.47% (active); in experiment [5], 9.02% (active); in experiment [6], -42.9% (active). Further, the values for the growth in experiment [7], in [8] and in experiment [9] were 12%, 6.25% (active) and -13.4% (active), respectively.

For the compound `Cc1cccc2cc(-c3cc(-c4ccccc4)nc(=S)[nH]3)c(Cl)nc12`, the growth in experiment [1] is 72.9%; in [2] it was 53.1%; in experiment [3] it was -6.63% (active); in [4], 92%; in [5] it was 68.3%; in experiment [6] it was 83.3%. Further, the growth is 93.1% in experiment [7], 91.4% in experiment [8] and 90.6% in experiment [9].

`CN1C(=O)N(C)C2SC(N/N=C/c3ccccc3F)=NC21` (configuration not stated): the growth in [1] is 64.3%; in [2], 45.4%; in experiment [3] it was -16.6% (active); in experiment [4], 47.4%; in experiment [5], 32%; in [6], 37.5%. Also, the growth in [7] is 88.5%; in experiment [8], 45.2%; in [9] it was 0.576% (active).

Consider `Cc1ccc(/C=C/C(=O)c2ccc(NC(=O)CSc3nnc(-c4c[nH]c5ccccc45)n3-c3ccccc3)cc2)c(C)c1`, for which the growth in [1] was 36.9%; in experiment [2] it was 52.8%; in experiment [3], 49.5%; in [4], 33.2%; in [5], 3.33% (active); in experiment [6], -4.32% (active). In addition, the figures for the growth in [7], in experiment [8] and in experiment [9] were 74.1%, 66.6% and 22%, respectively.

For the compound `CC(C)CCSc1nc(NC2CC2)c(C#N)c(-c2ccc(C(C)C)cc2)n1`, the growth in [1] is 100%; in experiment [2], 100%; in experiment [3] it was 112%; in experiment [4], 114%; in experiment [5], 97.9%; in experiment [6] it was 108%. Besides, the values for the growth in experiment [7], in [8] and in experiment [9] were 115%, 107% and 106%, respectively.

The values above are taken from PubChem BioAssay (NCI).
